SMILES strings stand for the structures. The list shows a part of the results. Inconclusive results are not listed. The source made the active and inactive calls. Calls follow the shape of the dose curve; as a rule, active = well fitted inhibition curve with a large enough effect; inconclusive = small, poorly fitted or top-dose-only effect; inactive = no such curve, though single readings can be large or run the other way.
Potency is read from the fitted curve at half-maximal effect.

In the experiment the test system is pyruvate kinase (Trypanosoma brucei). Briefly: qHTS of Trypanosoma Brucei Inhibitors: Confirmatory Assay for Cherry-picked Compounds. Also: nearly all actives have a fitted effect of over 70% in size. To be noted: recombinant TbPYK, Kinase-Glo ATP luminescence; series mostly up to 76.9 µM. An excerpt: Members of the Trypanosomatidae family of parasitic protozoans cause a spectrum of diseases throughout the tropical and subtropical world. Sleeping sickness, caused by two subspecies of Trypanosoma brucei, is endemic to areas of sub-Saharan Africa, while Chagas' disease, a manifestation of Trypanosoma cruzi infection, is prevalent throughout Central and South America. In addition, many species of Leishmania are responsible for a range of cutaneous and visceral diseases, causing ulcers, destructive lesions and kalaazar, a lethal infection of the viscera. These diseases cause severe public health and economic burdens on populations that are often already caught in a tragic cycle of poverty, poor nutrition and disease. Collectively, parasites of the trypanosomatid family infect 30 million people worldwide (~500 million live in endemic areas), and account for ~130K deaths annually. Existing treatments have developed little in the past 50 years, and suffer from toxicity, poor efficacy and resistance; the goal of this project is to develop lead drugs that will be suitable for entry into pre-clinical trials. […] Glycolysis in axenically cultured T. cruzi, representing the intracellular pathogenic stage, is also essential for these parasites. {Engel, 1987} This project aims to discover and optimize selective inhibitors of the glycolytic enzyme pyruvate kinase (PYK) from Trypanosoma brucei, the parasite that causes sleeping sickness. […] Trypanosomatid PYKs show significant differences from their human counterparts including only 47-50% sequence identity and different allosteric and activation properties.{Callens, 1992} To this end, a qHTS was done against the MLSMR to discover inhibitors. NIH Molecular Libraries Probe Production Network [MLPCN] NIH Chemical Genomics Center [NCGC] Grant: MH095452 PI Name: Malcolm Walkinshaw, University of Edinburgh
Two uL of TbPYK/substrate buffer (columns 1-3, 5-48) are dispensed into Greiner white solid bottom 1536-well assay plates; column 4 receives only TEA buffer as 0x TbPYK controls. Compounds are then transferred via Kalypsys pin tool equipped with 1536-pin array (10 nL slotted pins, V&P Scientific, San Diego, CA). Following addition of compound, 2 uL of ADP (130 uM final concentration, all columns) is added to initiate the reaction. The plates are then incubated at room temperature for 45 minutes. Kinase-Glo Plus reagent is added (3 uL) and plates incubated for 10 minutes, before being transferred to a ViewLux high-throughput CCD imager (PerkinElmer) wherein single end-point measurements of luminescence are acquired using a clear filter. All reagents are diluted in an assay buffer consisting of 50 mM TEA (pH 7.2), 100 mM KCl, 10 mM MgCl2, 0.05% BSA and 0.01% Tween-20. All screening operations will be performed on a fully integrated robotic system (Kalypsys, San Diego, CA) containing one RX-130 and two RX-90 anthropomorphic robotic arms (Staeubli, Duncan, SC). Library plates will be screened starting from the lowest and proceeding to the highest concentration. Vehicle-only plates, with DMSO being pin-transferred to columns 5-48, will be inserted uniformly at the beginning and the end of each library in order to monitor and record any shifts in the background, which can be affected by reagent dispensers or loss in enzyme activity over time. Screening data will be corrected, normalized, and concentration-effect relationships will be derived by using publicly-available curve fitting algorithms developed in-house (http://ncgc.nih.gov/pub/openhts).
On the technique in general: qHTS replaces the single test concentration by a dilution series.
For the compound `Cc1cccc(-n2c(N)c(C(=O)N3CCN(C)CC3)sc2=S)c1`, the Potency is 1 µM (active).

`O=C1C=CC(=O)N1c1ccc(N2CCCCC2)cc1`: the Potency is 7.08 µM (active). As to `Cc1ccc(C)c2c1cc(C)c1nnc(SCC(=O)Nc3cccc(C(=O)O)c3)n12`, the Potency is 2.24 µM (active). The value for `O=C(CSc1ccc(-c2ccco2)nn1)Nc1cccc(F)c1` was 15.8 µM (active); that for `COc1cccc(C(=O)Nc2ccc(N3CCCC3)cc2)c1` was 20 µM (active); that for `O=C(CCCCCn1c(=S)[nH]c2ccsc2c1=O)NC1CCCCC1` was 14.1 µM (active). Take `Cc1c(C)c(C)c(S(=O)(=O)N2CCC3(CC2)OCCO3)c(C)c1C`: the Potency result is “inactive”. Regarding `N#Cc1c(N2CCCCC2)nc(N)c2c(N)nc(SCC(=O)O)cc12`, the Potency was 31.6 µM (active).

Consider `O=C(CN1CCN(c2ccc(O)cc2)CC1)Nc1ccc(-c2ccccc2)cc1`, for which the Potency was 28.2 µM (active). Consider `NC(=O)c1c(Nc2nc3c(F)cccc3s2)sc2c1CCCC2`, for which the Potency is 4.47 µM (active). As to `Cc1nonc1C(=O)N/N=C/c1ccc(O)cc1`, the Potency was 15.8 µM (active). With `CC(=O)N1CC[n+]2c(-c3ccc([N+](=O)[O-])cc3)csc21`, the Potency was 1.78 µM (active). As for `O=c1[nH]c2ccccc2n2c(-c3ccccc3)nnc12`, the Potency was 0.126 µM (active).

As for `CSc1c(SCc2ccccc2)cnn(Cc2ccccc2)c1=O`, the Potency is 17.8 µM (active).

Consider `COc1cc(C2CC(=O)N3CN(Cc4ccccc4)CSC3=C2C#N)ccc1OCc1ccccc1` (centres undefined), for which the Potency was 0.126 µM (active). For `Cc1nc2ccc(S(=O)(=O)NCC(=O)O)cc2s1`, the Potency is 6.31 µM (active).

Regarding `O=C(Nc1ccc(S(=O)(=O)N2CCOCC2)cc1)c1ccc2ncsc2c1`, the Potency was 10 µM (active). The same measure for `O=C(CN1CCN(c2ccc(O)cc2)CC1)Nc1cc(S(=O)(=O)N2CCOCC2)ccc1Cl`: 14.1 µM (active); for `Oc1c(CN2CCOCC2)ccc(CN2CCOCC2)c1O`: 20 µM (active). As for `C=CCn1c(=S)[nH]c2scc(-c3ccco3)c2c1=O`, the Potency was 14.1 µM (active). As for `O=c1ccc2c(-c3ccccc3S(=O)(=O)O)c3ccc(O)c(O)c3oc-2c1O`, the Potency is 8.91 µM (active). Turning to `COC(=O)/C=C\C(=O)Nc1cccc([N+](=O)[O-])c1`, the Potency result is “inactive”. For the compound `Cc1ccc(/C=C/C(=O)Nc2ccc([N+](=O)[O-])c(NC(=O)/C=C/c3ccc(C)o3)c2)o1`, the Potency was 17.8 µM (active). Regarding `Cc1cc(C2=NNC(=Nc3ccc(S(=O)(=O)N4CCOCC4)cc3)SC2)c(C)n1CC1CCCO1` (centres undefined), the Potency was 11.2 µM (active). On to `c1ccc(-c2nnc3n2NC(c2ccc4c(c2)OCO4)S3)cc1` (centres undefined), for which the Potency is 0.0708 µM (active). `Cc1cc(C#N)c(SCC(N)=O)nc1-c1ccc(F)cc1`: the Potency was 2.82 µM (active). As to `CN(c1ccccc1)S(=O)(=O)c1cccc(NC(=O)Cc2ccc(Cl)cc2)c1`, the Potency is 6.31 µM (active). In the case of `COCCNC(=O)Nc1ccc2nc(-c3ccco3)c(-c3ccco3)nc2c1`, the Potency is 11.2 µM (active).

On to `COc1ccc(Cc2nnc(NS(=O)(=O)Cc3ccccc3)s2)cc1`, for which the Potency entry was “inactive”.

The values above are taken from PubChem BioAssay AID720569 (National Center for Advancing Translational Sciences (NCATS), 2013).
